# From PubChem BioAssay AID488969 (Vanderbilt High Throughput Screening Facility, 2010)
# In all, about 110,000 compounds were measured (“z-score”: median about -0.1, highest 2% from about 2 on). What follows is part of a selection rich in the highest values, with near analogues and random picks from the rest. The source made the active and inactive calls.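 Rule for the calls: active = z-score in the third read window above 3 or below -3; inactive = the rest.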
# Biological target: Metabotropic glutamate receptor 8 (Rattus norvegicus) (UniProt P70579)
# Experiment: rat mGluR8 modulators via GIRK flux, primary screen, cell-based, thallium flux, HTS (AID 488969)
# Details: HEK293 rat mGluR8, GIRK (G protein-gated inwardly rectifying potassium channel) thallium flux, FluoZin2; at 10 µM; stronger effect = higher value; submaximal glutamate (EC20) added with thallium
# Metabotropic glutamate receptor 8 (Rattus norvegicus), sequence (P70579 whole entry, looked up): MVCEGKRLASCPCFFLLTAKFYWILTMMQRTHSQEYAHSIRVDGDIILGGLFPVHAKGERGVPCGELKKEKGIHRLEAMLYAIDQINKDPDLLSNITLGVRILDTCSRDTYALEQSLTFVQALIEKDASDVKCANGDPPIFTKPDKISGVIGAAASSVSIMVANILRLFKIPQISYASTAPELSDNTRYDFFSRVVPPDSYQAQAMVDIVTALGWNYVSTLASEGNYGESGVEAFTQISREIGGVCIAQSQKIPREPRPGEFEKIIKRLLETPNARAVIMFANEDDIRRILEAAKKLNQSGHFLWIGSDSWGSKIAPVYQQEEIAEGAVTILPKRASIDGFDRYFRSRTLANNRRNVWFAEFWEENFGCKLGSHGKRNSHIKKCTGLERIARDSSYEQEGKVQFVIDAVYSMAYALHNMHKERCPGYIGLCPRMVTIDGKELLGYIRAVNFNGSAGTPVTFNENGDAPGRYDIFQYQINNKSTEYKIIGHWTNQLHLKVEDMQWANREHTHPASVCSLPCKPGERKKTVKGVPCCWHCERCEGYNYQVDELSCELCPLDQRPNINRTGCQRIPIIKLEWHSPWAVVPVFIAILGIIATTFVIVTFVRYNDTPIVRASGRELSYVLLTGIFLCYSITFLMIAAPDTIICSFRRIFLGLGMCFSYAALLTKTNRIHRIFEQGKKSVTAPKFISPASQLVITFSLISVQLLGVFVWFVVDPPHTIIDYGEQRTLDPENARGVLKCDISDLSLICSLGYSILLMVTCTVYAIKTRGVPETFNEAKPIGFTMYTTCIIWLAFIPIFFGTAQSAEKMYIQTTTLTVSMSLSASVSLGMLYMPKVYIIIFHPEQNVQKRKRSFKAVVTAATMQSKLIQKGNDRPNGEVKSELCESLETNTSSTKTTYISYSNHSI
row,Structure (SMILES),z-score
1,CC(Oc1ccc(Cl)cc1Cl)C(=O)N/N=C1\CCCc2ccccc21 (centres undefined),0.0705
2,Cc1ccc(S(=O)(=O)N(C)Cc2cc3ccccc3[nH]c2=O)cc1,-0.0752
3,CCOC(=O)c1c(N)nn(C(=O)CC)c1-c1ccccc1,-0.667
4,CC(=O)Nc1nnc(C)s1,3.66 (active)
5,O=C(CCCOc1ccc(Cl)cc1Cl)N1CCCc2ccccc21,-0.0365
6,CC(Sc1ccccn1)C(=O)Nc1ccccc1 (centres undefined),-0.408
7,COCCOC(=O)C(C#N)c1nc2ccccc2nc1N1CCCC1 (centres undefined),-0.268
8,O=C(NC(=S)N(CCc1ccccc1)CCc1ccccc1)c1ccco1,-1.87
9,CCOC(=O)CN(C(=O)c1ccccc1)c1ccccc1C,-0.114
10,CCC1CCCCN1CCn1c(=S)[nH]c2cc(OC)c(OC)cc2c1=O (centres undefined),2.07
11,COCCNC(=O)c1cnn2c1NC(c1ccco1)CC2C(F)(F)F (centres undefined),0.0267
12,CCOC(=O)CSc1nc2cc(C(=O)NCc3ccco3)ccc2c(=O)n1C1CCCCC1,0.724
13,CCn1c(-c2csc(-c3ccccc3)n2)n[nH]c1=S,0.398
14,Oc1oc(-c2ccccc2)nc1C=Nc1cccc2ccccc12,-0.00127
15,COCC(=O)n1nc(NCc2ccc(OC)cc2)nc1NCc1ccc(OC)cc1,-0.00999
16,CCOC(=O)C(C)(C)Sc1nc2c(cnn2-c2ccc(Cl)cc2)c(=O)[nH]1,-0.781
17,COc1ccc(CCC(C)NCC2CCCCC2)cc1 (centres undefined),0.819
18,COc1ccc(N2CCN(Cc3nc4ccsc4c(=O)[nH]3)CC2)cc1,-0.255
19,Cn1c(=O)[nH]c2sc3c(c2c1=O)CC(C)(C)OC3,-0.263
20,COc1cc(NC(=O)C2CCCO2)c(OC)cc1Cl (centres undefined),-0.106
21,Cc1ccc(/C=N/NC(=O)c2cccc([N+](=O)[O-])c2)o1,-0.121
22,CSc1nc(Cc2ccc(Cl)cc2)nc2ccccc12,0.221
23,N#C/C(=C\c1cn(CCOc2ccccc2F)c2ccccc12)C(=O)NCc1cccs1,-0.0588
24,CCOC(=O)COc1ccc(S(=O)(=O)NCc2cccnc2)cc1,0.014
25,COc1ccc(-c2cc(CNC(=O)CCl)on2)cc1,-0.113
26,CCNC(=S)Nc1scc(-c2ccccc2)c1C(=O)OCC,6.92 (active)
27,Cc1cccc(-n2cc[nH]c2=S)c1,0.0616
28,Oc1ccc(-c2n[nH]c(=S)n2Cc2ccco2)cc1,-0.11
29,O=C(CSc1nc2ccccc2n1CCc1ccccc1)N1CCOCC1,2.47
